Screen size: about 39,000 compounds; about 3,300 (8.5%) were called active. Shown is part of a subset that was picked to be rich in actives.
tested on: HepG2; test: cytotoxicity call (relative viability < 0.9); conditions: 10 µM

Row | Structure (SMILES) | cytotoxicity call
1 | C[C@H](CO)N1C[C@H](C)[C@H](CN(C)Cc2ccc(F)cc2)Oc2cc(C#CCN(C)C)ccc2S1(=O)=O | active
2 | CCC(=O)N1CCC[C@@H]1C(=O)O | inactive
3 | Cc1ccc(-n2nc(C(C)(C)C)cc2NC(=O)Nc2ccc(OCCN3CCOCC3)c3ccccc23)cc1 | active
4 | CC(C)NC(=O)Nc1ccc2c(c1)CC(=O)N([C@@H](C)CO)C[C@@H](C)[C@@H](CN(C)S(=O)(=O)c1ccccc1)O2 | inactive
5 | C[C@@H]1CN([C@H](C)CO)C(=O)c2cc(NC(=O)Nc3ccc(C(F)(F)F)cc3)ccc2O[C@H]1CN(C)Cc1ccncc1 | inactive
6 | Cc1ccccc1S(=O)(=O)N1C[C@H](O)COC[C@@H]2O[C@H](CC(=O)N3CCC(Cc4ccccc4)CC3)CC[C@H]21 | inactive
7 | Cc1noc(C)c1NC(=O)N(C)C[C@H]1OCCCC[C@H](C)Oc2ccc(NC(=O)Nc3cccc4ccccc34)cc2C(=O)N([C@H](C)CO)C[C@@H]1C | inactive
8 | C[C@@H]1CCCCO[C@H](CN(C)C(=O)Nc2cccc3ccccc23)[C@@H](C)CN([C@@H](C)CO)C(=O)c2cc(N(C)C)ccc2O1 | inactive
9 | CCC(=O)n1ccc(C(=O)N2CCOCC2)n1 | inactive
10 | CCS(=O)(=O)Nc1ccc2c(c1)C(=O)N(C)[C@@H]1CC[C@H](CC(=O)NCc3ccc(OC)cc3)O[C@@H]1CO2 | inactive
11 | COc1ccncc1-c1ccccc1CN(C(=O)c1ccc(-c2ccc(C#N)cc2)o1)c1ccc(N2CCNCC2)cc1 | active
12 | CS(=O)(=O)O.OC(CCN1CCCCC1)(c1ccccc1)c1ccccc1 | inactive
13 | C[C@@H]1CN([C@@H](C)CO)C(=O)c2cccc(NC(=O)Nc3ccccc3)c2O[C@H]1CN(C)Cc1ccc(Cl)c(Cl)c1 | active
14 | CC(=O)N1CC(=O)N(c2cnn(C)c2)C[C@]12CCN(C(=O)c1cnc(C)cn1)C2 | inactive
15 | O=C(C[C@@H]1CC[C@H]2[C@@H](COC[C@H](O)CN2C(=O)Nc2ccc(Cl)c(Cl)c2)O1)NCc1ccc(Cl)c(Cl)c1 | inactive
16 | Cc1ccc(S(=O)(=O)N[C@@H]2CC[C@@H](CCNC(=O)CN3CCOCC3)O[C@@H]2CO)cc1 | inactive
17 | C[C@@H]1CCCCO[C@H](CN(C)C(=O)C2CCCCC2)[C@H](C)CN([C@H](C)CO)C(=O)c2cc(NC(=O)NC3CCCCC3)ccc2O1 | inactive
18 | Cc1[nH]c(=O)[nH]c(=O)c1/C=C/C(=O)O | inactive

From the antibiotic and cytotoxicity screens of Wong et al. (2023)
